Only some compounds are listed: those with a hit (about 0.24% of all), similar ones and a draw of the others.
NPYLR7 ag – activates Aedes aegypti NPYLR7 receptor; HEK293T NPYLR7/Galpha15, GCaMP6s calcium fluorescence; actives 0.15% (n = 270,000); activation, % at 10 µM; in the data active means activation above about 40%;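 further: 0% = vehicle and 100% = reference agonist at the receptor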
mcGAS inh – blocks mouse cGAS activity | Q8C6L5 | recombinant cGAS, Kinase-Glo ATP depletion luminescence | inhibition, % at 12.5 µM | actives 0.15% (n = 160,000) | AID 1259399;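 further: 0% = negative control wells and 100% = reference inhibitor with no enzyme activity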
Target sequence (Q8C6L5 whole entry, looked up): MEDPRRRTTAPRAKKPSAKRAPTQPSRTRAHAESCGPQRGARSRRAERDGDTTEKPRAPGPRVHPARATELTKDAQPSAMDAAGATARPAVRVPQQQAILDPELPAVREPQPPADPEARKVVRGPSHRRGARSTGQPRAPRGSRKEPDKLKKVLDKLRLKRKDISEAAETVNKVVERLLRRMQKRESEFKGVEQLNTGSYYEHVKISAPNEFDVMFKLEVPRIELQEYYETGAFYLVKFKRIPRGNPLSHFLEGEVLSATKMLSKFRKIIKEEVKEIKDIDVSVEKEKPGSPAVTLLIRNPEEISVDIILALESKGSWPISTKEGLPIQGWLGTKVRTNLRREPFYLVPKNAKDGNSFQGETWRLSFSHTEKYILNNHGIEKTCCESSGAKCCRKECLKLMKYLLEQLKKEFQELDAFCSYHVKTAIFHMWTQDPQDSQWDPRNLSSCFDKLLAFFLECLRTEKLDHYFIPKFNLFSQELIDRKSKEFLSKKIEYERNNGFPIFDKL
hcGAS inh – human cGAS inhibition; Q8N884; inhibition, % at 12.5 µM; actives 0.081% (n = 290,000); recombinant h-cGAS, ATP depletion, Kinase-Glo luminescence; AID 1259398;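 further: 0% = vehicle reaction and 100% = reaction without DNA for no activity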
* marks the source's active call; other numbers are inactive results; ! = a repeat was not active. Unless noted, no stated cut-off is given here; in the data, active means inhibition above about 40%; inactive means the rest.

`CCc1[nH]n(-c2ccc(OC)cc2)c(=O)c1C1=C(N2CCCC2)C(=O)N(c2cccc(C)c2)C1=O` gave NPYLR7 ag 27.9, mcGAS inh -6.1 and hcGAS inh -2.3.
For CCOC(=O)c1cc(-c2ccc(N3CCN(C(=O)[C@@H]4C[C@H]4c4ccccc4)CC3)cc2)n(-c2ccccn2)n1 the results were NPYLR7 ag 14.4, mcGAS inh -6.7 and hcGAS inh -3.8.
CCN1/C(=C\C(=C2\C(=O)N(C)C(=S)N2C)c2ccccc2)Sc2ccccc21 was read as NPYLR7 ag -1.7 and hcGAS inh -2.5.
`COC(=O)c1ccc2c(c1C)NC(c1ccc([N+](=O)[O-])cc1)C1CC=CC21` (centres undefined) gave NPYLR7 ag -2.4, mcGAS inh -1.4 and hcGAS inh -1.0.
Screening CC(C)C(NC(=O)c1cccc(F)c1)c1ccc2c(c1)OCCCO2 (centres undefined) returned NPYLR7 ag 3.4 and hcGAS inh 0.3.
O=C1C(=Cc2ccc(F)cc2)NC(=S)N1Cc1ccco1 was read as NPYLR7 ag 0.5 and hcGAS inh 0.5.
O=C(Nc1ccccc1I)c1c2c(nc3ccccc13)CCCC2 was read as NPYLR7 ag -1.0, mcGAS inh -8.7 and hcGAS inh -5.5.
CCN(CC)CCCC(C)Nc1c2ccc(Cl)cc2nc2ccc(OC)cc12 (centres undefined) was read as NPYLR7 ag 66.7*, mcGAS inh 29.3 and hcGAS inh 64.2*!.
For CCCC[n+]1c(C)cc(C=C2Sc3ccccc3N2C)cc1C the results were NPYLR7 ag 198.0* and hcGAS inh -0.7.
`CCN(CC(=O)Nc1ccc(OC)cc1)C(=O)COc1cccc2c1OC(C)(C)C2` gave NPYLR7 ag -2.6, mcGAS inh -14.4 and hcGAS inh -5.8.
Screening CN1CCC2(CC1)CN(C(=O)c1c[nH]c(=O)cn1)CCN2C returned NPYLR7 ag 6.1, mcGAS inh -14.4 and hcGAS inh 1.1.
Oc1ccc(-c2nc3cc(Cl)ccc3s2)cc1 was read as NPYLR7 ag -2.7 and hcGAS inh -12.2.
For COc1cccc(Cn2c(=O)c(C(=O)O)nn(-c3ccc(C(F)(F)F)cc3)c2=O)c1 the results were NPYLR7 ag 35.3 and hcGAS inh 3.5.
CCN1/C(=C/C2=CC(=O)CC(C)(C)C2)Sc2ccccc21 was read as NPYLR7 ag 60.0* and hcGAS inh -4.8.
Screening CN(Cc1ccc(Br)cc1)C(=O)CCl returned NPYLR7 ag 0.5, mcGAS inh 41.7* and hcGAS inh -4.3.
`N#C/C(=C/c1ccc(N2CCCCC2)cc1F)c1ccc(C(=O)O)cc1` gave NPYLR7 ag -1.3, mcGAS inh -4.9 and hcGAS inh -0.4.
`COc1cccc(-n2c(O)c(C=Nc3cc(OC)ccc3OC)c3ccccc3c2=O)c1` gave NPYLR7 ag 51.8*, mcGAS inh -5.9 and hcGAS inh -2.7.
`Cc1nc(CCNC(=O)c2cc(C(C)C)on2)sc1C` gave NPYLR7 ag 0.3 and hcGAS inh -3.8.
O=c1c(-c2ccc(O)cc2)coc2c(C3O[C@H](CO)[C@@H](O)[C@H](O)[C@H]3O)c(O)ccc12 (some centres undefined) was read as NPYLR7 ag 3.5 and hcGAS inh 1.2.
C#CCOCC(O)CN(CCN1CCOCC1)Cc1cc(C)ccc1C (centres undefined) was read as NPYLR7 ag 19.9, mcGAS inh -6.5 and hcGAS inh -4.9.
For CN1C(=CC=C2C(=O)Oc3ccccc3C2=O)C(C)(C)c2ccccc21 the results were NPYLR7 ag 49.1* and hcGAS inh -7.5.
`COc1ccc(/C=C/c2ccc3ccccc3n2)c(OC)c1` gave NPYLR7 ag 2.0, mcGAS inh -9.6 and hcGAS inh -10.8.
Screening COCCN(Cc1ccc(C(C)(C)C)cc1)Cc1cccn1Cc1cccc(C)c1 returned NPYLR7 ag 17.2, mcGAS inh -2.8 and hcGAS inh 0.6.
O=C(C1=C(O)c2ccccc2S(=O)(=O)N1)c1ccc(Cl)s1 was read as NPYLR7 ag 5.0 and hcGAS inh 40.8*.
Screening CCSCCNC(=O)c1ccc(-c2cc(-c3cccc4c3OCCO4)[nH]n2)cc1 returned NPYLR7 ag 5.8, mcGAS inh -5.9 and hcGAS inh -5.4.
`CCOC(=O)c1ccccc1-c1c2ccc(=N)cc-2oc2cc(N)ccc12` gave NPYLR7 ag 119.6*, mcGAS inh -12.1 and hcGAS inh -2.4.
`CN1C(=CP(=O)(N(C)C)N(C)C)C(C)(C)c2ccccc21` gave NPYLR7 ag 1.3 and hcGAS inh 3.3.
For O=C(Nc1cccnc1)C(=O)NC1CCN(c2cccc(F)c2)CC1 the results were NPYLR7 ag 2.4 and hcGAS inh -8.7.
Screening O=C(OCC1(O)C(Cl)C=CC(OC(=O)c2ccccc2)C1O)c1ccccc1 (centres undefined) returned NPYLR7 ag -13.8, mcGAS inh 48.2* and hcGAS inh -2.2.
`C=CCN(CC(=O)N1CCc2sccc2C1c1ccc(OC)cc1)C(=O)/C=C/c1ccccc1` (centres undefined) gave NPYLR7 ag -9.8, mcGAS inh 2.6 and hcGAS inh 1.6.
For Cc1ccc(-n2c(C)cn3c4c(=O)n(CC(C)C)c(=O)n(C)c4nc23)c(C)c1 the results were NPYLR7 ag 3.4, mcGAS inh -7.7 and hcGAS inh 2.0.
Screening Cc1ccc(CN(Cc2ccc(F)cc2)CC(O)Cc2ccccc2)c(C)c1 (centres undefined) returned NPYLR7 ag 30.0, mcGAS inh -5.0 and hcGAS inh -3.9.
`O=C(O)CN1C(=O)/C(=C\c2ccc(O)cc2)SC1=S` gave NPYLR7 ag 59.3* and hcGAS inh -5.4.
CCN1C(=O)/C(=C\c2ccc(-c3ccccc3C(=O)O)o2)N(CC)C1=S was read as NPYLR7 ag -0.6, mcGAS inh -7.7 and hcGAS inh -7.4.
CC(C)N=C(N)N=C(N)Nc1ccc(Cl)cc1 was read as NPYLR7 ag 5.6 and hcGAS inh -3.8.
Screening CCOC(=O)N1CCN(C(=O)c2cc(-c3ccc(OC)cc3)nc3cc(-c4ccc(Cl)cc4)nn23)CC1 returned NPYLR7 ag 2.7, mcGAS inh -8.4 and hcGAS inh -1.5.
Cc1cccc(Oc2nc3ccccn3c(=O)c2/C=C(\C#N)c2nc3ccccc3s2)c1 was read as NPYLR7 ag 89.2*, mcGAS inh -4.2 and hcGAS inh -8.5.
Screening c1c(CN2CCSCC2)nn2c1CNCCC2 returned NPYLR7 ag 2.8, mcGAS inh -15.8 and hcGAS inh -3.1.
Screening NS(=O)(=O)c1ccc(CCN2C(=O)c3cccc4cccc(c34)C2=O)cc1 returned NPYLR7 ag -4.4, mcGAS inh -2.4 and hcGAS inh 0.9.
Oc1oc(-c2ccccc2Br)nc1C=Nc1ccccc1 was read as NPYLR7 ag 64.5* and hcGAS inh 15.5.
`CC1CCCCN1S(=O)(=O)NCCc1ccccc1F` (centres undefined) gave NPYLR7 ag 6.1 and hcGAS inh -11.3.
`COc1ccc(NCc2cc(OC)c3c(c2)OCCO3)cn1` gave NPYLR7 ag 3.5, mcGAS inh -5.7 and hcGAS inh -5.8.
`S=c1n(CN2CCCC2c2ccccc2)cc2ccccn12` (centres undefined) gave NPYLR7 ag 12.6 and hcGAS inh 54.9*.
Screening COc1cc(/C=C2\C(=N)N3N=CSC3=NC2=O)ccc1OC(=O)c1cccc(C)c1 returned NPYLR7 ag 4.3 and hcGAS inh -3.5.
